Screening data: PubChem, Broad Institute
A selection: hits, their analogues and other compounds. The true share with any hit is near 3.1%.
DENV2 CPE – inhibitors of DENV2 cytopathic effect, primary screen, cell-based, plate reader, single concentration; DENV2-infected cells, cytopathic effect rescue; CPE inhibition, % at 9.99 µM; 1.7% of 350,000 active; AID 651640, 2012; in the data active means CPE inhibition above about 20%, passing the limit was not always enough; inconclusive means no clear call, values can overlap the other calls; tested in BHK-21 cells;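 further: 0% = median of neutral control wells and 100% = median of positive control wells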
dFosB activator – activators of delta FosB homodimer, primary screen, biochemical, fluorescence polarization, TAMRA-CDK5 oligo, single point. Protein FosB (Mus musculus), P13346. purified delta FosB; percent of positive-control signal above neutral wells. activation, % at 25 µM. 0.99% of 340,000 active. AID 493131, 2011;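 active means mean activation above about 17%, with every replicate also reaching it, limit read from the data, passing the limit was not always enough; inconclusive means only one of the two conditions met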
RAD54 inh – inhibitors of human RAD54 branch migration, primary screen, biochemical, fluorescence, single point | DNA repair and recombination protein RAD54-like (Homo sapiens), Q92698 | RAD54 Holliday junction branch migration, FAM/BHQ fluorescence | inhibition, % at 10.4 µM | 0.14% of 360,000 active | AID 602329, 2012;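 active means mean normalized replicate activity at least 40 and at least half of replicates scoring 40 or more; inconclusive means only one of the two criteria met; inactive means mean below 40 and under half of replicates reaching 40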;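 further: 0% = median of neutral control wells and 100% = median of positive control wells; inhibitors cause a drop in the FAM fluorescence signal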
INS-1E GSIS act – GLuc luminescence reporter in INS-1E cells, primary screen for activators of glucose-dependent secretion of insulin; INS-1E GLuc reporter insulin secretion, 2-3 h; activation, % at 16.6 µM; 0.61% of 370,000 active;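 active means lowest replicate activation of at least 40%, so every replicate reaches that level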;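 further: 0% = median of neutral control wells and 100% = median of IBMX positive control wells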
RAD52 inh – RAD52 DNA annealing inhibitors, primary screen, biochemical, FRET, single point, set 2; inhibition, % at 18.7 µM; 0.46% of 360,000 active; recombinant RAD52 DNA annealing, FRET fluorescence; AID 651710, 2012; DNA repair protein RAD52 homolog (Homo sapiens), P43351;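 active means every replicate showing at least 50% inhibition; inconclusive means mean inhibition at least 50% but not in every replicate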
MLL AF4-AF9 inh – inhibitors of AF4 peptide binding to AF9, primary screen, biochemical, AlphaScreen, biotin-AF4 peptide, FLAG-AF9, single point | inhibition, % at 10 µM | AID 651704, 2012 | 0.47% of 350,000 active;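 active means every replicate reaching a set inhibition limit, whatever the replicate mean, cut at about 25% in these data; inconclusive means mean inhibition reaches that limit but some replicates miss it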;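 further: 0% = plate neutral control median and 100% = total signal loss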
Target sequence (P42568 whole entry, looked up): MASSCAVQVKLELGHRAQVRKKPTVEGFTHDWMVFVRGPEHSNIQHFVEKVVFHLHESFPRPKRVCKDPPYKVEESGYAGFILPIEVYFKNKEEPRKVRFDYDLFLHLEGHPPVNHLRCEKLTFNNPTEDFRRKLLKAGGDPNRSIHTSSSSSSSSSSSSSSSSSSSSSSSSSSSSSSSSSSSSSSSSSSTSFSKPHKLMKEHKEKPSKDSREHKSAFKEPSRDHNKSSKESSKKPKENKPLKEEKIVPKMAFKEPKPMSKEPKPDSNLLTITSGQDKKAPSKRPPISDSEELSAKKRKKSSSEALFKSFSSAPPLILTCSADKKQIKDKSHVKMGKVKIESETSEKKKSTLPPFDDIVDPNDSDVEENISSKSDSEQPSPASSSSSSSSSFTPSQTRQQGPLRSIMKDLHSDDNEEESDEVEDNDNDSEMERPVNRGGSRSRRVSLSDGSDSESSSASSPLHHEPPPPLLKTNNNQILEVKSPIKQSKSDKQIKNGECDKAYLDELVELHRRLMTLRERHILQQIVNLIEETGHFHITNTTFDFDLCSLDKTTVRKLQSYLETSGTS
Active calls of the source: *; i = inactive; ? = inconclusive; / = no result shown; ! = a repeat was not active.

SMILES | DENV2 CPE | dFosB activator | RAD54 inh | INS-1E GSIS act | RAD52 inh | MLL AF4-AF9 inh
CCN1C(=O)C(=C/C=C/c2ccco2)C(=O)N(CC)C1=S | 6 | 57* | / | 3 | i | 5
CN(C)CC1CSCCC1(O)c1ccc(C(F)(F)F)cc1 (stereo unspecified) | 69* | -4 | -12 | 15 | -22 | -2
CCOC(=O)c1cccc(C2=C(CNC(=O)c3cccnc3)[C@H]3CC[C@@H](C2)N3Cc2ccccc2)c1 | ? | / | 2 | 22 | -7 | 1
O=C(Cc1cccnc1)N1CCCCN2[C@H](C1)[C@@H](c1ccc(C#CC3CC3)cc1)[C@@H]2CO | -3 | / | -15 | / | 1 | 10
C[C@@H]1CN([C@H](C)CO)C(=O)c2c(c3ccccc3n2C)-c2ccccc2CO[C@H]1CN(C)C(=O)Oc1ccccc1 | 1 | / | / | -15 | 12 | 3
O=C(Cc1cccnc1)N1CCCCN2[C@H](CO)[C@@H](c3ccc(C#CC4CCCC4)cc3)[C@H]2C1 | 40* | / | -3 | 13 | 14 | 4
CCOc1cc2c(cc1OCC)-n1cccc1C(c1cc(C)c(OC)cc1C)NC2 (stereo unspecified) | -3 | 9 | 4 | -14 | -4 | 5
COC(=O)C1=C(c2ccc(-c3ccccc3)c(F)c2)C[C@@H]2CC[C@H]1N2C(=O)NCCNC(C)=O | -6 | -8 | -1 | 2 | -4 | 5
S=C=Nc1cccc(C2(N3CCCCC3)CCCCC2)c1 | 0 | -4 | -13 | -3 | 84* | 9
COC(=O)C1=C(c2ccc(-c3ccccc3)c(F)c2)C[C@@H]2CC[C@H]1N2C(=O)NCCCOC(C)C | 25* | -4 | 3 | / | 2 | 3
C[C@]12C[C@H](O)[C@@H](O)C[C@@H]1CC[C@@H]1[C@@H]2CC[C@]2(C)C(=O)CC[C@@H]12 | 33* | / | 2 | / | 0 | -3
COC(=O)[C@@H]1[C@@H](CO)[C@@H]2Cn3c(ccc(-c4ccccc4)c3=O)[C@H]1N2S(=O)(=O)c1ccccc1C | 0 | / | 2 | 1 | 1 | 2
CCOc1cc2c(cc1OCC)-n1cccc1C(c1cc(OC)ccc1F)NC2 (stereo unspecified) | 10 | -5 | 2 | -34 | -9 | 27*
O=[N+]([O-])c1cccc(O)c1 | 25* | 3 | 3 | -1 | -6 | /
O=C(Cc1cccnc1)N1CCCCN2[C@@H](CO)[C@@H](c3ccc(C#CC4(O)CCCC4)cc3)[C@@H]2C1 | 40* | / | 1 | 22 | -4 | -4
O=C(O)[C@H]1[C@H](CO)[C@H]2Cn3c(ccc(-c4cncnc4)c3=O)[C@@H]1N2C(=O)NC1CCCC1 | -6 | / | -2 | 3 | 7 | -3
COC(=O)[C@H]1[C@H](CO)[C@H]2Cn3c(cccc3=O)[C@@H]1N2C(=O)C1CCC1 | 0 | / | -6 | / | -12 | -1
CC=Cc1ccc2n(c1=O)C[C@@H]1[C@@H](CO)[C@H](C(=O)OC)[C@H]2N1S(=O)(=O)c1ccccc1C (mixture of isomers) | -12 | / | -3 | 2 | 56* | 2
COc1ccc(C#Cc2ccc([C@@H]3[C@@H](CO)N4CCCCN(C(=O)Cc5ccncc5)C[C@@H]34)cc2)cc1 | 36* | / | -7 | 8 | -63 | -6
CCn1c(O)c(C=Nc2ccc(N3CCOCC3)cc2)c(=O)n(CC)c1=S | / | -34 | -55 | / | / | /
C(=NN1CCCCCC1)c1c[nH]c2ccccc12 | 4 | -5 | -1 | -18 | -20 | 0
C1=C(c2ccccc2)CCNC1 | 3 | 2 | 0 | -6 | -4 | -4
C[C@@H]1CN([C@H](C)CO)C(=O)CCCn2nncc2CO[C@H]1CN(C)C(=O)Oc1ccc2ccccc2c1 | 56*! | / | -3 | -13 | -2 | -2
N#Cc1cccc(-c2ccc([C@@H]3[C@@H](CO)N4CCCCN(C(=O)Cc5cccnc5)C[C@H]34)cc2)c1 | / | / | 12 | -4 | -2 | /
COc1cc2c(cc1O)C[C@H]1NCCc3cc4c(c-2c31)OCO4 | -2 | 24* | 21 | 18 | 89* | 12
SMILES | DENV2 CPE | dFosB activator | RAD54 inh | INS-1E GSIS act | RAD52 inh | MLL AF4-AF9 inh
Brc1ccc2[nH]cc(/C=N/N3CCCCC3)c2c1 | 1 | -2 | / | 2 | -2 | 26*
NC(N)=Nc1ccc2[nH]c3c(c2c1)C[C@@]1(O)[C@H]2Cc4ccc(O)c5c4[C@@]1(CCN2CC1CC1)[C@H]3O5 | / | 41* | 54* | / | / | /
COC(=O)[C@@H]1[C@@H](CO)[C@@H]2Cn3c(ccc(-c4ccncc4)c3=O)[C@H]1N2S(=O)(=O)c1ccccc1C | -10 | / | -13 | 27 | 2 | -24
Cc1ccc(-n2c(C)nc3ccccc3c2=O)cc1C | -2 | 1 | / | 9 | -14 | 1
CCN(CC)c1ccc(N=Cc2c(O)n(-c3ccccc3)c(=O)[nH]c2=O)cc1 | -1 | -4 | / | / | -95 | 2
O=C(O)[C@@H]1[C@@H](CO)[C@@H]2Cn3c(ccc(C4=CCCCC4)c3=O)[C@H]1N2C(=O)Cc1ccccn1 | -9 | / | -2 | 6 | -5 | 2
O=C(Cc1cccnc1)N1CCCCN2[C@H](CO)[C@H](c3ccc(C#CC4CCCC4)cc3)[C@H]2C1 | 13 | / | 7 | -14 | -30 | 1
CCCC#Cc1ccc([C@H]2[C@@H](CO)N3CCCCN(C(=O)Cc4ccccn4)C[C@@H]23)cc1 | 6 | / | 7 | 15 | -32 | 1
CN1[C@@H]2CN(CC3CC3)C[C@H]1C2c1ccc(Br)cc1 (stereo partly specified) | / | / | / | -18 | / | /
Cc1ccc(/C=C2\C(=O)NC(=O)N(CC3CCCO3)C2=O)s1 (stereo unspecified) | 30* | 2 | -3 | -5 | -11 | -7
COc1ccc(C#Cc2ccc([C@H]3[C@H]4CN(C(=O)Cc5ccncc5)CCCCN4[C@H]3CO)cc2)cc1 | -2 | / | -15 | 6 | -73 | -4
O=C(CN1CC(c2ccccc2)CC1=O)Nc1ccccc1 (stereo unspecified) | 115* | 3 | 8 | 9 | -6 | -1
COC(=O)C1=C(c2ccccc2OCc2ccccc2)C[C@@H]2CC[C@H]1N2C(=O)NCc1ccc(N(C)C)cc1 | 1 | -6 | 1 | -8 | -19 | 25
COc1cccc(-c2ccc3n(c2=O)C[C@H]2[C@H](CO)[C@@H](C(=O)O)[C@@H]3N2Cc2ccccc2F)c1 | / | / | / | -1 | / | /
COC(=O)[C@H]1[C@H](CO)[C@H]2Cn3c(cccc3=O)[C@@H]1N2Cc1nccs1 | -3 | / | -6 | 2 | -2 | -1
O=C(Cc1ccccc1)N1C[C@H]2[C@@H](c3ccccc31)[C@@H](CO)N2Cc1ccccc1 | 12 | / | -5 | -1 | -6 | /
